AmpC no deterg: AmpC beta-lactamase inhibition without detergent; P00811; AmpC nitrocefin hydrolysis, absorbance 480 nm, 0.0001% Triton; Potency, µM (doses to about 57.1 µM), for the others: top-dose activity change, negative = inhibition, most hits filed as inhibitors; hit rate 0.52% among 330,000;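 also: potency is read from the fitted curve at half-maximal effect; plate controls were no compound for no effect and no enzyme for full effect; nearly all actives have a fitted effect of over 20% in size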
Target sequence (P00811 whole entry, looked up): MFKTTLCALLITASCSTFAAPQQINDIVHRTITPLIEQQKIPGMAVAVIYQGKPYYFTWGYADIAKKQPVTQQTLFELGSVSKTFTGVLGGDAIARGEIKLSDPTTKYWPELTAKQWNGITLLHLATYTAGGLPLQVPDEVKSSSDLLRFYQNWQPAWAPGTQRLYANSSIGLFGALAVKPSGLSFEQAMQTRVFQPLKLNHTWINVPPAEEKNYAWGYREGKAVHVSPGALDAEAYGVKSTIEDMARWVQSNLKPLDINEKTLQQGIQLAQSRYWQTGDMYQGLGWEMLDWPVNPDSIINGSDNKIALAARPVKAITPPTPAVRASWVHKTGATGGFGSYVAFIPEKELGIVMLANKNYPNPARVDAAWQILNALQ
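AmpC (5.3 nM in the dispensed reagent) in 20 mM phosphate pH 7.0 with 0.01% (detergent screen) or 0.0001% Triton X-100 was preincubated with compounds for 15 min at room temperature. Nitrocefin was then added from an 800 uM solution, and hydrolysis was followed at 480 nm.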
SARS PLpro yeast: blocks SARS-CoV papain-like protease in a yeast assay | S. cerevisiae expressing SARS-CoV PLpro, growth rescue | Potency, µM (highest dose often 32.9 µM), inactives show at the highest dose activity, positive = growth rescue, actives largely listed as activators | hit rate 0.19% among 330,000; calls by dose curve; also: potency is read from the fitted curve at half-maximal effect; 0% is about no effect; nearly all actives have a fitted effect of over 55% in size
CHX counter: affects cycloheximide protein synthesis inhibition readout, counter-screen; cell reporter, cycloheximide protein synthesis inhibition counterscreen; max response, %; hit rate 12% among 300,000; AID 2314; in the data active = max response mostly above about 13%, no sharp cut-off; inactive = mostly below about 14%; also: read at 38.3 µM for the half of the compounds with a filed dose; 0% is about no effect
AmpC inh detg: inhibitors of E. coli AmpC beta-lactamase with detergent; P00811; AmpC hydrolysis of nitrocefin, absorbance 480 nm, 0.01% Triton; Potency, µM (titrated, usually from 114 µM), inactives show at the top dose activity change, negative = inhibition, usual class: inhibitors; hit rate 0.041% among 370,000; AID 485294;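 also: potency is read from the fitted curve at half-maximal effect; 0% = no-compound wells and -100% = no-enzyme wells; nearly all actives have a fitted effect of over 25% in size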
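AmpC (5.3 nM in the dispensed reagent) in 20 mM phosphate pH 7.0 with 0.01% (detergent screen) or 0.0001% Triton X-100 was preincubated with compounds for 15 min at room temperature. Nitrocefin was then added from an 800 uM solution, and hydrolysis was followed at 480 nm.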
AMA1-RON2 inh: disrupts binding of P. falciparum AMA1 to RON2 | AlphaScreen AMA1-biotinylated RON2 peptide binding | Potency, µM (highest dose often 58.2 µM), for the others: top-dose activity change, negative = inhibition, most hits filed as inhibitors | hit rate 0.2% among 360,000 | AID 720542;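 also: potency is read from the fitted curve at half-maximal effect; 0% = vehicle wells and -100% = peptide control; nearly all actives have a fitted effect of over 45% in size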
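AMA1 (3D7) with his tag at 25 nM final met compounds first, then biotinylated RON2 peptide at 25 nM; detection used donor plus acceptor beads, 10 µg/mL apiece, read by AlphaScreen after 30 min at room temperature.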
Shiga inhibitor: Shiga toxin inhibition; AID 2315; inhibition, % at 38.7 µM; Vero cells, Shiga toxin protein synthesis inhibition reporter; hit rate 9.2% among 290,000; in the data active = inhibition mostly above about 28%, no sharp cut-off; inactive = mostly below about 43%; also: 0% is about no effect
Numbers without * were called inactive; u = inconclusive; x = not tested or not shown; [ ] = another dose, or the depositor's remark. Only a selection was taken, and hits are over-represented in it overall. Unless noted, calls follow the shape of the dose curve; as a rule, active = well fitted curve in the direction sought with a large enough effect; inconclusive = small, poorly fitted or top-dose-only effect, or another doubt; inactive = no such curve, though single readings can be large; an effect the other way counts as inactive or inconclusive.

SMILES	AmpC no deterg	SARS PLpro yeast	CHX counter	AmpC inh detg	AMA1-RON2 inh	Shiga inhibitor
Cc1cc(C(=O)Nc2cc(C(F)(F)F)ccc2N2CCOCC2)no1	48%	u	-3	-14%	-5%	-3
O=C(Nc1ccc(NC(=O)c2cccs2)cc1)c1ccc2c(c1)OCO2	-24%	-2%	-2	1%	-18%	15
NC(=O)c1sc2nc(-c3ccccc3)c3c(c2c1N)CCCC3	-22%	-6%	-4	0%	126%	-10
Cc1ccc(-c2cc(C(=O)NCCCn3ccnc3)no2)cc1	1%	1%	26*	-4%	-7%	50*
O=C1CCCN1CC(CN1CCOCC1)Sc1nc2ccccc2c(=O)n1-c1ccccc1 (centres undefined)	79%	-2%	-4	u	-5%	-11
O=C(NC(=S)Nc1c(F)cc(F)cc1Br)c1ccc2c(c1)OCCO2	-12%[2.29 µM]	0%	28*	-7%	46%	84*
Cc1ccc(O)c(CNc2cccc3cccnc23)c1	-32%	-5%	5	-5%	89%	32
C=CCNc1ncnc2c1cnn2-c1ccc(OC)cc1	-14%	7%	30*	3%	29%	61*
CCCN1CCC2(CC1)C(C#N)=C(N)Oc1c2sc2nc(C)cc(C)c12	0%	-3%	-3	-10%	-1%	3
COc1ccc(CCNC(=O)CS(=O)Cc2nc(-c3ccc(C)cc3)oc2C)c(OC)c1 (centres undefined)	x	x	x	-5%	x	x
Cc1ccccc1C(=O)NCCCc1ccccc1	-11%	2%	39*	-11%	0%	140*
CCC(C(=O)NCc1cc(OC)ccc1OC)n1nc(C)c2sc3ccccc3c2c1=O (centres undefined)	x	x	x	4%	x	x
Cc1nn(CCCC(=O)NCc2ccccc2)c(=O)c2nccn12	-4%	3%	-4	u	-1%	-1
COc1ccc(NC(=S)N(Cc2ccc(N(C)C)cc2)Cc2ccco2)cc1	-26%	-24%	14*	-11%	u	17
CC(=O)Nc1ccc2c(c1)nc1n2CCN(C2CCCCC2)C1	1%	0%	29*	0%	-3%	47
N#C/C(C(=O)N1CCCC1)=C1/N=C(N)c2ccccc21	-18%	1%	-1	-4%	-4%	12
Cc1ccc2nc(NC(=O)c3ccc(Cl)s3)sc2c1	-8%	6%	25*	u	1%	51*
CCc1ccc(N(C(=O)C(F)(F)F)C(C(=O)NC2CCCCC2)c2ccncc2)cc1 (centres undefined)	0.56µM*	-2%	-2	0%	-7%	-1
Cc1ccc(-c2csc(NC(=O)COC(=O)c3cccc(S(=O)(=O)N4CCOCC4)c3)n2)cc1	-24%	-7%	22*	6%	-13%	131*
COc1cccc(/C=N/n2c(=S)n(C)c3ccccc32)c1OC	-24%	-1%	-2	5%	16%	2
CCOc1ccc(NC(=O)CCSc2ccc(C)cc2)cc1	-25%	-42%	-1	-7%	3%	-5
O=C(Nc1ccccc1C(=O)O)c1ccc2ccccc2n1	-19%	-17%	30*	1%	29%	124*
CCCCC(=O)NC(c1cccc([N+](=O)[O-])c1)c1c(OC(C)=O)ccc2ccccc12 (centres undefined)	20%	-9%	17*	-2%	-12%	5
O=c1[nH]c(=S)[nH]c(O)c1N=Nc1ccc(OC(F)F)cc1	-7%	-5%	19	10%	91%	37
Cc1ccc(C(=O)NCCCc2ccccc2)s1	-26%	0%	53*	u	3%	134*
SMILES	AmpC no deterg	SARS PLpro yeast	CHX counter	AmpC inh detg	AMA1-RON2 inh	Shiga inhibitor
Cc1ccc(CNc2ccc3c(c2)ncn3C(C)C)cc1	16%	1%	36*	-3%	-23%	61*
COc1cc(CN2CCC(C(=O)NCCC(C)C)CC2)ccc1OCc1ccccc1	94%	1%	25*	-17%	u	101*
Cc1ccc(C#N)c(SCc2nnc(-c3ccc(Cl)cc3)o2)n1	-16%	-13%	78*	-5%	-11%	128*
Cc1cc(C)cc(NC(=O)COC(=O)COc2cccc3c2OC(C)(C)C3)c1	35µM*	-16%	x	u	-2%	x
O=C1NC(=O)N(Cc2ccco2)C(=O)/C1=C/c1cccn1CCOc1ccccc1Cl	13µM*	23%	23*	-12%	-10%	70*
Cc1ccc(/C=N\Nc2cn[nH]c(=O)c2Cl)cc1	-10%	9%	38*	2%	2%	107

Bioassay records: PubChem BioAssay, National Center for Advancing Translational Sciences (NCATS)
